Experimental data taken from ChEMBL document CHEMBL1961873, “Compounds: GSK PKIS; Assays: Nanosyn kinase panel” (2012).

Key:
[1] = target: T1, Mitogen-activated protein kinase 12 (Homo sapiens) (UniProt P53778); details: at 1 µM;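 further: values are averaged p38gamma kinase inhibition readings, compounds tested at 1 µM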
T1 sequence (whole entry): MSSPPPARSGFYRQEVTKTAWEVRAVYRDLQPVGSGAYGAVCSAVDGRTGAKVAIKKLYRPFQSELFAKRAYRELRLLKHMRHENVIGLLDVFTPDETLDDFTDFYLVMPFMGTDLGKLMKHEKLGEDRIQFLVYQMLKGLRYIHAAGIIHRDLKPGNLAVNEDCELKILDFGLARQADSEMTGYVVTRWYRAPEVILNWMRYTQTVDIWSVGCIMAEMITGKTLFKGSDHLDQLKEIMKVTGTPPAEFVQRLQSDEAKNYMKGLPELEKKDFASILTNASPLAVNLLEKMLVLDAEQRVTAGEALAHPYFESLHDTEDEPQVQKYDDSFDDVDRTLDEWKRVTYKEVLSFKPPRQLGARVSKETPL

[2] = target: SRSF protein kinase 1 (Homo sapiens) (UniProt Q96SB4); details: at 0.1 µM
[3] = target: SRSF protein kinase 1 (Homo sapiens) (UniProt Q96SB4); details: at 1 µM
[4] = target: Phosphatidylinositol 4,5-bisphosphate 3-kinase catalytic subunit alpha isoform (Homo sapiens) (UniProt P42336); details: at 0.1 µM
[5] = target: Phosphatidylinositol 4,5-bisphosphate 3-kinase catalytic subunit alpha isoform (Homo sapiens) (UniProt P42336); details: at 1 µM
[6] = target: T2, Phosphatidylinositol 4,5-bisphosphate 3-kinase catalytic subunit delta isoform (Homo sapiens) (UniProt O00329); details: at 0.1 µM
T2 sequence (whole entry): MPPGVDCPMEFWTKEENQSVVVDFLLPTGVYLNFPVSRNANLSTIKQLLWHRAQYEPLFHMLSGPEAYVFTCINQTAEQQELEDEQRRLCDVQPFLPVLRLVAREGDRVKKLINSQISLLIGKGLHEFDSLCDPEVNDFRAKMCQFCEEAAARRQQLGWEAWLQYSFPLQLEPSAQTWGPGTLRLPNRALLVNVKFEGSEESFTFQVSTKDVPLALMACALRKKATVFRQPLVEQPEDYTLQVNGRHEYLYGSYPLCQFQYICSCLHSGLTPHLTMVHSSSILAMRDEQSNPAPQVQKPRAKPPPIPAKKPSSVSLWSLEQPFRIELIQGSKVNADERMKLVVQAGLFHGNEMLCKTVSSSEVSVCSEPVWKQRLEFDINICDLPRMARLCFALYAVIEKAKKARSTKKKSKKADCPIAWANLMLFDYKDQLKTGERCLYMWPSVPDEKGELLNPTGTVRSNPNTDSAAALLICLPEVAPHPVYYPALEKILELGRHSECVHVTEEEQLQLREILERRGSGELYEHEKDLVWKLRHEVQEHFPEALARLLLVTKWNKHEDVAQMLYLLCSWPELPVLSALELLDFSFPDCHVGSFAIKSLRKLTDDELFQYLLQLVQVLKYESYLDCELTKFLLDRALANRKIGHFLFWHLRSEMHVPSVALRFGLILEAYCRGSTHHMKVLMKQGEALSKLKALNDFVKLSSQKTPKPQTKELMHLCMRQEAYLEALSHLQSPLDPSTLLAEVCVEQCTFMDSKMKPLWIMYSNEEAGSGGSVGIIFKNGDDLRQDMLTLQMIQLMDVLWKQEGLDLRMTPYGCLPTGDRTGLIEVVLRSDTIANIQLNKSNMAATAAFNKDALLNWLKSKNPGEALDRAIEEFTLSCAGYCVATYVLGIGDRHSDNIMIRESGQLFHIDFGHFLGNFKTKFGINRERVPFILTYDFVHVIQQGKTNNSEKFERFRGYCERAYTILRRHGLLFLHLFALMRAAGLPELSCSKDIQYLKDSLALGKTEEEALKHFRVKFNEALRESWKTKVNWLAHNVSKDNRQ

[7] = target: T2, Phosphatidylinositol 4,5-bisphosphate 3-kinase catalytic subunit delta isoform (Homo sapiens); details: at 1 µM
[8] = target: Phosphatidylinositol 4-kinase beta (Homo sapiens) (UniProt Q9UBF8); details: at 0.1 µM
[9] = target: Phosphatidylinositol 4-kinase beta (Homo sapiens) (UniProt Q9UBF8); details: at 1 µM
[10] = target: Sphingosine kinase 1 (Homo sapiens) (UniProt Q9NYA1); details: at 0.1 µM;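 further: mean percent inhibition of SPHK1 activity, measured within the GSK PKIS screening panel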
Sphingosine kinase 1 (Homo sapiens), sequence (Q9NYA1 whole entry): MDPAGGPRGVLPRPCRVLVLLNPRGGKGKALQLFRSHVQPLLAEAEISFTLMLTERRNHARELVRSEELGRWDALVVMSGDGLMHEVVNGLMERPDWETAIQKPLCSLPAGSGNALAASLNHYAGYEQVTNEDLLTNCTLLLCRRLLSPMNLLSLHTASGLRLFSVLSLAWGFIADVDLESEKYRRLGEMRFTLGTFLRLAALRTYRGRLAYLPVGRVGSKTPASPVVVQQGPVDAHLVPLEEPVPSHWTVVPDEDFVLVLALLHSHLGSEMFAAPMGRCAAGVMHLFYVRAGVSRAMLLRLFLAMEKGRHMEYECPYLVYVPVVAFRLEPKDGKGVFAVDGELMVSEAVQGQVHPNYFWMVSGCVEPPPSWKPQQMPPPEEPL

SRSF protein kinase 1 (Homo sapiens), sequence (Q96SB4 whole entry, canonical isoform): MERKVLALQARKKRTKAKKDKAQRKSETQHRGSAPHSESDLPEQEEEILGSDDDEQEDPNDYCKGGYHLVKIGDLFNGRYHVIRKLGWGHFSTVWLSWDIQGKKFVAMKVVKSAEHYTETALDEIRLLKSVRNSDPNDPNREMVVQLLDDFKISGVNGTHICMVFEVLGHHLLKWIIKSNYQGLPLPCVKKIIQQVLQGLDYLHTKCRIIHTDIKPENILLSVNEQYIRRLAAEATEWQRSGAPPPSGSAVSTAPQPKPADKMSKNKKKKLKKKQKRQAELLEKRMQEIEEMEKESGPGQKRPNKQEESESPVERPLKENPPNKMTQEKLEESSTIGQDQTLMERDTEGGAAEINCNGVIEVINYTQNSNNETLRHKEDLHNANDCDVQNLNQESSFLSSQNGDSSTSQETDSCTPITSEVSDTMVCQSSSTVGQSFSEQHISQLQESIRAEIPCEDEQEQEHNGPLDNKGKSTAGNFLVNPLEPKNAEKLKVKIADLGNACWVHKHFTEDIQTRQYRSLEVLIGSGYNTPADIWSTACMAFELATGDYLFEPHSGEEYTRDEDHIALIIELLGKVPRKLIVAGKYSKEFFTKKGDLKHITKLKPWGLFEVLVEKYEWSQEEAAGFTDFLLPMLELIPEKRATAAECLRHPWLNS
Phosphatidylinositol 4,5-bisphosphate 3-kinase catalytic subunit alpha isoform (Homo sapiens), sequence (P42336 whole entry, canonical isoform): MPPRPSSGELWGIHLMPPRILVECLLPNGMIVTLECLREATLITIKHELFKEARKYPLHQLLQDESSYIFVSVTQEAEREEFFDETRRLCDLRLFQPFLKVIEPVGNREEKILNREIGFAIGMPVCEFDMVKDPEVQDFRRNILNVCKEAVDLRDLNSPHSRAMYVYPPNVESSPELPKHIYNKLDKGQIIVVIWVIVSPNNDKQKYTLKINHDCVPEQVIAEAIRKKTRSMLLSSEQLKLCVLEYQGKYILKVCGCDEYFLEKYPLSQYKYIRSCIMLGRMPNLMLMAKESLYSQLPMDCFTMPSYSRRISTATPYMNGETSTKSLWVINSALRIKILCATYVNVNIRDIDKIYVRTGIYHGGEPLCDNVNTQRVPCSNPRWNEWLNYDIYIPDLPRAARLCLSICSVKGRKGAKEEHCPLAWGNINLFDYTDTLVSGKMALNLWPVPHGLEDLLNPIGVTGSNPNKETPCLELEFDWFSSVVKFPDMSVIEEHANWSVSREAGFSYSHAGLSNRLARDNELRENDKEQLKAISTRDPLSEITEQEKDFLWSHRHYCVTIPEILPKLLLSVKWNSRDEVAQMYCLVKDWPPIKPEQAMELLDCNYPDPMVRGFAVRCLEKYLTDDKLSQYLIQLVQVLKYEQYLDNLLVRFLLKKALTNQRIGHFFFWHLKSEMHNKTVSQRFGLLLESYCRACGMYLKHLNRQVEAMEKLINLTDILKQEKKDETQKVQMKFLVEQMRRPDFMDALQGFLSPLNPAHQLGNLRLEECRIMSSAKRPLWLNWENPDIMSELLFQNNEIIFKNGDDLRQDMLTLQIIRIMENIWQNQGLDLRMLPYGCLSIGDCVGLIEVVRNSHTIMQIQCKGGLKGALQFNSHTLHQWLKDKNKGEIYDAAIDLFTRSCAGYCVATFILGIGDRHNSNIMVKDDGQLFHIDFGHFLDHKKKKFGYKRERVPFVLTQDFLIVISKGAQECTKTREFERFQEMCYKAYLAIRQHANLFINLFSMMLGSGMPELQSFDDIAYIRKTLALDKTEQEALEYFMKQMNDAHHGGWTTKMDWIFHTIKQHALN
Phosphatidylinositol 4-kinase beta (Homo sapiens), sequence (Q9UBF8 2-816 limits assumed): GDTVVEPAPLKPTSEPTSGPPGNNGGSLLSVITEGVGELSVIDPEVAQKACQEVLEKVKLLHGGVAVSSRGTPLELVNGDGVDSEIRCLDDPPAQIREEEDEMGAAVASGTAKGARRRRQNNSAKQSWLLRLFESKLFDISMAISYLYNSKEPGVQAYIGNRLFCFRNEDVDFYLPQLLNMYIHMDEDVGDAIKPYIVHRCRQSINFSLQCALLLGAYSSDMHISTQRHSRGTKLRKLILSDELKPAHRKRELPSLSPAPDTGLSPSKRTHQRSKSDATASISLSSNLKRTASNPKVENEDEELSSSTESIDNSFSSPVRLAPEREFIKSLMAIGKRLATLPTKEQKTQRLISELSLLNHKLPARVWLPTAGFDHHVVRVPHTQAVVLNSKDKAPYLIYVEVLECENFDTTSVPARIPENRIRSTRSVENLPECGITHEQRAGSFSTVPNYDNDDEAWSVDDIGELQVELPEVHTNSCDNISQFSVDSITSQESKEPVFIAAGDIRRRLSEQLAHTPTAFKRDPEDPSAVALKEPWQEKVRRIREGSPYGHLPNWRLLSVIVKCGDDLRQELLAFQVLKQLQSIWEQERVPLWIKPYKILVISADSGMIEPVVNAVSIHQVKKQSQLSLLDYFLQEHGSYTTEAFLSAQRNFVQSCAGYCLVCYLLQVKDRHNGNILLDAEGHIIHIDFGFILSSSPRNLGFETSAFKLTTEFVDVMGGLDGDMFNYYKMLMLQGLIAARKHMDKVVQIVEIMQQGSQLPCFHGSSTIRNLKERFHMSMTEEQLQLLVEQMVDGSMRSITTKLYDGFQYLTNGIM

| SMILES | inhibition [1] [%] | inhibition [2] [%] | inhibition [3] [%] | inhibition [4] [%] | inhibition [5] [%] | inhibition [6] [%] | inhibition [7] [%] | inhibition [8] [%] | inhibition [9] [%] | inhibition [10] [%] |
| --- | --- | --- | --- | --- | --- | --- | --- | --- | --- | --- |
| COc1ccc2cc(-c3c(-c4ccncc4)nc(-c4ccc([S+](C)[O-])cc4)n3C)ccc2c1 (centres undefined) | 2.03 | -3.09 | -4.71 | 2.81 | 3.47 | 6.86 | 3.16 | -2.02 | -2.26 | 0.08 |
| CC(=O)Nc1cccc(C#Cc2cncnc2Nc2ccc(OCc3cccc(F)c3)c(Cl)c2)n1 | -1.66 | 1.83 | 6.55 | 1.06 | -3.01 | -2.12 | -0.16 | 2.97 | 0.88 | 0.46 |
| COc1ccc(-c2coc3ncnc(N)c23)cc1 | 2.95 | -2.53 | -4.3 | 3.88 | 8.12 | 2.89 | 11.6 | 2.15 | -0.74 | -2.41 |
| Nc1nc(-c2ccc3c(c2)C(=Cc2cc(Br)c(O)c(Br)c2)C(=O)N3)cs1 | -1.45 | 1.08 | 1.39 | 0.41 | 24.5 | – | – | 36.1 | 71.6 | 2.04 |
| NCc1ccc(-c2nc(-c3ccc(Cl)c(O)c3)c(-c3ccncc3)[nH]2)cc1 | 2.04 | -1.76 | -4.18 | -0.47 | 3.94 | 0.9 | 6.6 | -3.9 | -2.79 | 2.55 |
| c1cnn2ncc(-c3ccnc(Nc4ccc5c(c4)OCCO5)n3)c2c1 | 6.13 | 0.05 | 2.88 | 7.25 | 30.2 | 4.69 | 26.1 | 1.98 | 9.37 | 1.6 |
| CCCN1CCC(Oc2cc(Nc3nc(Nc4cccc(F)c4C(N)=O)c4cc[nH]c4n3)c(OC)cc2Cl)CC1 | 0.42 | -0.3 | -0.85 | -1.23 | -1.07 | -0.45 | 0.08 | 3.96 | -2.71 | 0.48 |
| CCn1c(-c2nonc2N)nc2c(C#CC(C)(C)O)nc(OC[C@@H](N)c3ccccc3)cc21 | -0.24 | 0.57 | -0.56 | -3.76 | -3.41 | -2.59 | -3.08 | 0.16 | 2.95 | 0.21 |
| CCn1c(-c2nonc2N)nc2ccncc21 | 1.43 | -3.78 | -6.35 | 0.03 | 1.86 | 2.2 | 2.13 | 4.46 | -4.32 | -1.27 |
| CS(=O)(=O)CCNCc1ccc(-c2ccc3ncnc(Nc4ccc(OCc5cccc(F)c5)c(C(F)(F)F)c4)c3c2)o1 | 3.16 | -1.9 | -0.25 | 3.86 | 7.14 | 2.85 | 7.89 | – | -2.15 | -0.87 |
| COC(=O)Nc1nc2cc(Oc3cccc(NC(=O)Nc4cc(C(F)(F)F)ccc4F)c3)ccc2[nH]1 | -0.42 | -0.98 | -3.74 | -3.27 | -1.03 | 0.19 | 0.17 | 1.18 | 0.44 | -0.62 |
| O=C1Nc2ccc(C(=O)c3ccco3)cc2C1=Cc1cc(Cl)c(O)c(Cl)c1 | 5.17 | -1.28 | 1.6 | 21.6 | 69.1 | 8.04 | 24.9 | 37.4 | 80.7 | 7.33 |
| CCn1c(-c2nonc2N)nc2cncc(C(=O)N3CCNCC3)c21 | 5.97 | -1.32 | -1.85 | 5.78 | 5.67 | 1.16 | 2.58 | -4.56 | – | -1.49 |
| COc1ccc(-c2nn3ncccc3c2-c2ccnc(Nc3ccc(Cl)c(C(F)(F)F)c3)n2)cc1 | 0.36 | -1.95 | -0.38 | 1 | 10.4 | -0.59 | 2.57 | -1.86 | 0.08 | 19.3 |
| O=C1NC(=O)C(c2ccccc2Cl)=C1Nc1cccc(O)c1 | 0.99 | -0.74 | 1.37 | 1.03 | 1.86 | 2.66 | 3.71 | 1.19 | -2.78 | -1.24 |
| COc1cc(C=NNc2ncnc3c2cnn3-c2ccccc2)ccc1O | 5.79 | -0.73 | 0.63 | 6.59 | 15.9 | 8.17 | 18 | -0.81 | -0.12 | -0.86 |
| NS(=O)(=O)c1cccc(-c2ccc3c(NC(=O)C4CC4)n[nH]c3c2)c1 | -1.58 | 1.47 | 1.47 | 2.99 | 3.6 | 7.35 | 8.71 | 1.29 | -3.98 | 0.58 |
| COc1ccccc1Nc1ncc(-c2ccccc2)o1 | 4.08 | -4.21 | -2.61 | 5.32 | 6.11 | 0.95 | 2.27 | -0.97 | 0.94 | 0 |
| NC(=O)c1ccc(-c2nc(-c3ccccn3)c(-c3ccc4c(c3)OCO4)[nH]2)cc1 | 1.74 | -2.38 | -2.03 | 1.4 | -0.55 | 0.37 | 2.45 | -5.45 | -2.85 | 3.02 |
| CS(=O)(=O)CCNCc1nc(-c2ccc3ncnc(Nc4ccc(F)c(Cl)c4)c3c2)cs1 | 1.73 | -0.47 | 1.62 | 1.55 | 16.8 | 1.95 | 5.42 | 6.61 | 5.06 | -0.56 |
| CCn1c(-c2nonc2N)nc2c(C#CC(C)(C)O)nc(CN3CCCC3)cc21 | 0.15 | -2.3 | -2.96 | -2.21 | -0.12 | 0.87 | 3.83 | -0.02 | -2.03 | 0.49 |
| COC(=O)Nc1nc2cc(Oc3ccc(NC(=O)Nc4cccc(C(=O)O)c4)cc3)ccc2[nH]1 | -0.37 | -0.09 | 3.15 | -0.54 | -3.19 | -1.33 | -1.97 | 2.72 | -1.03 | 0.94 |
| CC1=C(C(=O)Nc2ccc3[nH]ncc3c2)C(c2ccc(Cl)c(Cl)c2)CC(=O)N1 (centres undefined) | 1.19 | -1.56 | -3.22 | -0.33 | -0.79 | 0.18 | 1.04 | 0.44 | -1.19 | 0.43 |
| O=C1NC(=O)C(c2cccc(Cl)c2)=C1Nc1ccc(O)c(Cl)c1 | 0.35 | -2.71 | -4.83 | -1.72 | 5.36 | 0.8 | 4.17 | -4.92 | 1.17 | 1.58 |
| CC1=C(C(=O)Nc2ccc3[nH]ncc3c2)C(c2ccc3ccccc3c2)CC(=O)N1 (centres undefined) | 1.97 | -1.36 | 0.02 | 5.28 | 5.6 | 4.38 | 4.97 | -1.78 | 0.34 | 1.83 |
| CCCN1CCC=C(c2ccc(Nc3nc(Nc4ccccc4C(N)=O)c4cc[nH]c4n3)c(C)c2)C1 | 6.14 | -2.75 | 12 | 4.1 | 19.9 | 1.79 | 17.8 | -1.7 | -0.01 | 0.57 |
| CN1CCC(C(=O)Nc2n[nH]c3nnc(-c4ccccc4)cc23)CC1 | 3.34 | -2.38 | -0.73 | 4.88 | 4.26 | 1.61 | 1.12 | – | – | 1.63 |
| [O-][S+]1CCN(Cc2ccc(-c3ccc4ncnc(Nc5ccc(OCc6ccccc6)c(F)c5)c4c3)o2)CC1 | 2.56 | -2.36 | -4.42 | 1.82 | 3.14 | 2.61 | 5.44 | -0.3 | -1.35 | -0.6 |
